Residual activity data for six compounds are collected here from ChEMBL document CHEMBL2218924, “A broad activity screen in support of a chemogenomic map for kinase signalling research and drug discovery” (Biochem J, 2013).

The target in test [1] is Insulin receptor (Homo sapiens) (UniProt P06213). The following applies: at 10 µM.
The target is the same in test [2]. To be noted: at 1 µM.
Test [3] shares this target. The following applies: at 10 µM. This is another data set of the same source.
The target in test [4] is Interleukin-1 receptor-associated kinase 1 (Homo sapiens) (UniProt P51617). The following applies: at 1 µM.
Sequence of Interleukin-1 receptor-associated kinase 1 (Homo sapiens) (P51617 whole entry, looked up): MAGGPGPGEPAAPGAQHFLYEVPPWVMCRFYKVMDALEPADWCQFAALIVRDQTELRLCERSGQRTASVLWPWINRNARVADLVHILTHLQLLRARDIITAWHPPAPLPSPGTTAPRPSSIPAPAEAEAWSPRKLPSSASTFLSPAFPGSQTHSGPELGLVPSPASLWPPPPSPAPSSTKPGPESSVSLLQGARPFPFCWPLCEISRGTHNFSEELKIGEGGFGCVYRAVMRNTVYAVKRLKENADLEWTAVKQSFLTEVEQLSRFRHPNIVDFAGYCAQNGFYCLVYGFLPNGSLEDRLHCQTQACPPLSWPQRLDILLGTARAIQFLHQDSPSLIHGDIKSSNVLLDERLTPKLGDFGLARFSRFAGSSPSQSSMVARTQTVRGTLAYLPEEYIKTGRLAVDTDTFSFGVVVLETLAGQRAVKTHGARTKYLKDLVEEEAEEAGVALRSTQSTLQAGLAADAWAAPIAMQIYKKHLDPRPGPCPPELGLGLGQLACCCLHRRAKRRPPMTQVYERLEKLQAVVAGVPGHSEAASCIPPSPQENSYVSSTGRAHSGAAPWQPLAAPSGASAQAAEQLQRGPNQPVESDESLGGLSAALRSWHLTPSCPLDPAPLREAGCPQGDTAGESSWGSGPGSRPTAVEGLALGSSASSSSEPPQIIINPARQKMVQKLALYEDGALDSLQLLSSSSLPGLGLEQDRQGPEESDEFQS
For test [5] the target is unchanged. The following applies: at 10 µM.
Test [6] concerns the target T1, Interleukin-1 receptor-associated kinase 4 (Homo sapiens) (UniProt Q9NWZ3).
T1 sequence (whole entry): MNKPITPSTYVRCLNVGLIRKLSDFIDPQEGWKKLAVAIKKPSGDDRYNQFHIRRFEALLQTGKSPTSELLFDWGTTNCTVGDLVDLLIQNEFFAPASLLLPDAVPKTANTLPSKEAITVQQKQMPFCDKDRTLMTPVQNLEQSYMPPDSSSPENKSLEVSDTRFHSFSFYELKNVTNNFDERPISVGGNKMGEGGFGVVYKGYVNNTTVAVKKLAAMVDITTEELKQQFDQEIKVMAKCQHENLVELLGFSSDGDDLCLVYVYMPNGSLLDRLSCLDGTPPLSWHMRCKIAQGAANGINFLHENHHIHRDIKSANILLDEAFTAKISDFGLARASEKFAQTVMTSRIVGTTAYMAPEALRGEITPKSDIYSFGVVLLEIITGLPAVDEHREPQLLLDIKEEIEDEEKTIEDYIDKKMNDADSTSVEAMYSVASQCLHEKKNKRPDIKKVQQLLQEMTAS
To be noted: at 1 µM.

The target in test [7] is T1, Interleukin-1 receptor-associated kinase 4 (Homo sapiens). The following applies: at 10 µM.
For test [8], the target named is Insulin receptor-related protein (Homo sapiens) (UniProt P14616). To be noted: at 1 µM.
Sequence of Insulin receptor-related protein (Homo sapiens) (P14616 27-742 limits assumed): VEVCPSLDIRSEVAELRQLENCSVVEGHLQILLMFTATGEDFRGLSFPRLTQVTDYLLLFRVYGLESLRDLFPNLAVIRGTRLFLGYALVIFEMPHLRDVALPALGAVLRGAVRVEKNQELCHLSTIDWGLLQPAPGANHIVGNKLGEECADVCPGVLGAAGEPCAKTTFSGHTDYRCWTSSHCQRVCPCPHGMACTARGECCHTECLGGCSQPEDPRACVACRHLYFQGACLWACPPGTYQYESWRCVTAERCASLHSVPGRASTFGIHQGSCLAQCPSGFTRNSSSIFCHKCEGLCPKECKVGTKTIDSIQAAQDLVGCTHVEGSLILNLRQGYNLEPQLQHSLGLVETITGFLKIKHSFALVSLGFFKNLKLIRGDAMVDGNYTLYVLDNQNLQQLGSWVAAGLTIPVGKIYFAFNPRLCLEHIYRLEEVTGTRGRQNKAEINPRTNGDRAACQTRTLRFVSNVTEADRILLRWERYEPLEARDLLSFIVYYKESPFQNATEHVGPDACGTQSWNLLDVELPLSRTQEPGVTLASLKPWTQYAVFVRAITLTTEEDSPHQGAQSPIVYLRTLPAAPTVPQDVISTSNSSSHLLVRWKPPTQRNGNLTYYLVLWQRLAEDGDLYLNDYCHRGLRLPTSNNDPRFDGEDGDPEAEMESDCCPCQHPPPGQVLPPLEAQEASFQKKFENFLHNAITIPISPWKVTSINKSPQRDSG
Sequence of Insulin receptor-related protein (Homo sapiens) (P14616 747-1297 limits assumed): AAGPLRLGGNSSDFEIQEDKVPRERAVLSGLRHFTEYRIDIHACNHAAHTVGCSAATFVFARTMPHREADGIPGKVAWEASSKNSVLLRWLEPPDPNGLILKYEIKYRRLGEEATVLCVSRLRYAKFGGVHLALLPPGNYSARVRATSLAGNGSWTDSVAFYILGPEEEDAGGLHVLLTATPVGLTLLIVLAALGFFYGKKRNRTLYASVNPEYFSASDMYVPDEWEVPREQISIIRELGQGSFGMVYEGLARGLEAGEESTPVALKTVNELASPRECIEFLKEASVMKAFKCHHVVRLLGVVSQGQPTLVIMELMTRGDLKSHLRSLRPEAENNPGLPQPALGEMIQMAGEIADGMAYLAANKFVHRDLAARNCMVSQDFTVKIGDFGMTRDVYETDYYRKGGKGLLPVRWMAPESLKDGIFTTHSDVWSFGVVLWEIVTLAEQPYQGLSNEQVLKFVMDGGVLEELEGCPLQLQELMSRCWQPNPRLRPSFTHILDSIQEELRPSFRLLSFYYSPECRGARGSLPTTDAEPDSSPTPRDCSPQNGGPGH
For test [9] the target is unchanged. The following applies: at 10 µM.
Test [10] deals with T2, Tyrosine-protein kinase ITK/TSK (Homo sapiens) (UniProt Q08881).
T2 sequence (whole entry): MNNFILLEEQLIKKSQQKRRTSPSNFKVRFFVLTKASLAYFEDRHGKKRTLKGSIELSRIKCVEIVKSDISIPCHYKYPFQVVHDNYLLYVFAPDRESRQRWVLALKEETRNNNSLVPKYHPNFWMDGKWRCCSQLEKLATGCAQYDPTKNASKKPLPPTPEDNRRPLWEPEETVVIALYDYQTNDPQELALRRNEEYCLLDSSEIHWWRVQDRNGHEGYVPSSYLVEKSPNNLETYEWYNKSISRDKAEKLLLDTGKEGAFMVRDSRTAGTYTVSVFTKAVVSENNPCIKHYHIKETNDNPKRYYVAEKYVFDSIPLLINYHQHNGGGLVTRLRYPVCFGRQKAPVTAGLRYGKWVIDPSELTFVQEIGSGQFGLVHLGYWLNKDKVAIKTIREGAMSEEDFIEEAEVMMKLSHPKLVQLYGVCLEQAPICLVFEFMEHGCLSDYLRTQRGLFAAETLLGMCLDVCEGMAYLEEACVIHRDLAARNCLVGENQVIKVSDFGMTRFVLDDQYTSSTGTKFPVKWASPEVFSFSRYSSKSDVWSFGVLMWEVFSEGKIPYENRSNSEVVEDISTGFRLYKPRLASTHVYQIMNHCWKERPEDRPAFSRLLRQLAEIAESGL
To be noted: at 1 µM.

The target in test [11] is T2, Tyrosine-protein kinase ITK/TSK (Homo sapiens). To be noted: at 10 µM.
Test [12] has as its target Tyrosine-protein kinase JAK2 (Homo sapiens) (UniProt O60674). The following applies: at 1 µM.
Test [13] shares this target. The following applies: at 10 µM.
Test [14] deals with T3, Tyrosine-protein kinase JAK3 (Homo sapiens) (UniProt P52333).
T3 sequence (whole entry): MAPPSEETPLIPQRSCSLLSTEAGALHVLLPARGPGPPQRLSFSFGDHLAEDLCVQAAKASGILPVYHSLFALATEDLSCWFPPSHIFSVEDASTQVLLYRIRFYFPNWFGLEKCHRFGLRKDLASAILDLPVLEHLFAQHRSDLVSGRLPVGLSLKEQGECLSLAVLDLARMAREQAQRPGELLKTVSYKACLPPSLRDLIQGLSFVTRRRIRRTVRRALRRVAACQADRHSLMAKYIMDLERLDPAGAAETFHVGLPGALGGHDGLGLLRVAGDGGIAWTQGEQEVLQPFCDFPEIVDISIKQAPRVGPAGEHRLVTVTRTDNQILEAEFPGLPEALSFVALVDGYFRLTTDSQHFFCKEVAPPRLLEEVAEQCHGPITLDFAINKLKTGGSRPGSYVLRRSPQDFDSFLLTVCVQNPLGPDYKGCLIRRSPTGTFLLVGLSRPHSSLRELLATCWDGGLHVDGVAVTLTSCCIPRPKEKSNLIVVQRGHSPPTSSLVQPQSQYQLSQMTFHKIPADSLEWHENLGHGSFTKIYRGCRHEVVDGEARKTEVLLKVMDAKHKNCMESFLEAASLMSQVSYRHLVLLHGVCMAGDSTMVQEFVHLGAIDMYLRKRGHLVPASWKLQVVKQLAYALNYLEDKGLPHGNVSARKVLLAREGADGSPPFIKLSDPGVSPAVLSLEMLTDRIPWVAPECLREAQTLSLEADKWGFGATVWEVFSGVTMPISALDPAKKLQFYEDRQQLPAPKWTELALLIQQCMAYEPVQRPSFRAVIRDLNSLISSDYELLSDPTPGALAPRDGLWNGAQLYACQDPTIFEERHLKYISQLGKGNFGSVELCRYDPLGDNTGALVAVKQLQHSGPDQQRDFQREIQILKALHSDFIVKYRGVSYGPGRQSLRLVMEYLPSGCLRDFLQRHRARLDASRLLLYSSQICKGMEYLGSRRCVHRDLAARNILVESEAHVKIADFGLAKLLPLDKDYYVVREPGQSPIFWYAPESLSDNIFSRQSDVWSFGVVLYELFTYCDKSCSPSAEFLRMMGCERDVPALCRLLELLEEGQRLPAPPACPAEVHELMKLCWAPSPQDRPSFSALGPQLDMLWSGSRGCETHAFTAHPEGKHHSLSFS
To be noted: at 1 µM.

Test [15] addresses T3, Tyrosine-protein kinase JAK3 (Homo sapiens). To be noted: at 10 µM.
Test [16] has as its target Mitogen-activated protein kinase 8 (Homo sapiens) (UniProt P45983). To be noted: at 1 µM.
For test [17] the target is unchanged. The following applies: at 10 µM.
The target of test [18] is Mitogen-activated protein kinase 9 (Homo sapiens) (UniProt P45984). To be noted: at 1 µM.
Sequence of Mitogen-activated protein kinase 9 (Homo sapiens) (P45984 whole entry, looked up): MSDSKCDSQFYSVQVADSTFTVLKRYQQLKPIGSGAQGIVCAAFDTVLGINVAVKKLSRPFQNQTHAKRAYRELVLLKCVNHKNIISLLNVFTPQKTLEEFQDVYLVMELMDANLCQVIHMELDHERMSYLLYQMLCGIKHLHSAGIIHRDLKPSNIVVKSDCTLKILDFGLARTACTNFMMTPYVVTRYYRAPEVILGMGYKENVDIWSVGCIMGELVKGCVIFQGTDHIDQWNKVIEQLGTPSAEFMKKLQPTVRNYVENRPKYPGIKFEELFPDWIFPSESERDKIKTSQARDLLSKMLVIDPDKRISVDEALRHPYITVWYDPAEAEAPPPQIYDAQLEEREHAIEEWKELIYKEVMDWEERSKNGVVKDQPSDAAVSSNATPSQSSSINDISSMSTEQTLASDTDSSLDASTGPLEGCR
Test [19] has the same target. To be noted: at 10 µM.
The target of test [20] is Mitogen-activated protein kinase 10 (Homo sapiens) (UniProt P53779). To be noted: at 1 µM.
Sequence of Mitogen-activated protein kinase 10 (Homo sapiens) (P53779 whole entry): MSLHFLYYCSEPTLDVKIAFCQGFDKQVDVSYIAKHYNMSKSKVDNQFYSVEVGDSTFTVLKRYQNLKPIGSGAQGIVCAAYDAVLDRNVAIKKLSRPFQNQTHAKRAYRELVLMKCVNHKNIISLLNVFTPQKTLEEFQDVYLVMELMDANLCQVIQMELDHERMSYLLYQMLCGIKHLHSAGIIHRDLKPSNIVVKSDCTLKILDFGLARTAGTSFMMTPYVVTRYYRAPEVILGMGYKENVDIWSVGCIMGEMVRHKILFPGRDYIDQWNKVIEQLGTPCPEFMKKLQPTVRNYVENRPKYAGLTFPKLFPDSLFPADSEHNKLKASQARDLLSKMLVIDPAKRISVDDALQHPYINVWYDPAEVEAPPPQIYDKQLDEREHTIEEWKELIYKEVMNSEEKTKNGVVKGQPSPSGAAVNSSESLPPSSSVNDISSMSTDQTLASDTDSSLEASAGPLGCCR

Sequence of Tyrosine-protein kinase JAK2 (Homo sapiens) (O60674 whole entry): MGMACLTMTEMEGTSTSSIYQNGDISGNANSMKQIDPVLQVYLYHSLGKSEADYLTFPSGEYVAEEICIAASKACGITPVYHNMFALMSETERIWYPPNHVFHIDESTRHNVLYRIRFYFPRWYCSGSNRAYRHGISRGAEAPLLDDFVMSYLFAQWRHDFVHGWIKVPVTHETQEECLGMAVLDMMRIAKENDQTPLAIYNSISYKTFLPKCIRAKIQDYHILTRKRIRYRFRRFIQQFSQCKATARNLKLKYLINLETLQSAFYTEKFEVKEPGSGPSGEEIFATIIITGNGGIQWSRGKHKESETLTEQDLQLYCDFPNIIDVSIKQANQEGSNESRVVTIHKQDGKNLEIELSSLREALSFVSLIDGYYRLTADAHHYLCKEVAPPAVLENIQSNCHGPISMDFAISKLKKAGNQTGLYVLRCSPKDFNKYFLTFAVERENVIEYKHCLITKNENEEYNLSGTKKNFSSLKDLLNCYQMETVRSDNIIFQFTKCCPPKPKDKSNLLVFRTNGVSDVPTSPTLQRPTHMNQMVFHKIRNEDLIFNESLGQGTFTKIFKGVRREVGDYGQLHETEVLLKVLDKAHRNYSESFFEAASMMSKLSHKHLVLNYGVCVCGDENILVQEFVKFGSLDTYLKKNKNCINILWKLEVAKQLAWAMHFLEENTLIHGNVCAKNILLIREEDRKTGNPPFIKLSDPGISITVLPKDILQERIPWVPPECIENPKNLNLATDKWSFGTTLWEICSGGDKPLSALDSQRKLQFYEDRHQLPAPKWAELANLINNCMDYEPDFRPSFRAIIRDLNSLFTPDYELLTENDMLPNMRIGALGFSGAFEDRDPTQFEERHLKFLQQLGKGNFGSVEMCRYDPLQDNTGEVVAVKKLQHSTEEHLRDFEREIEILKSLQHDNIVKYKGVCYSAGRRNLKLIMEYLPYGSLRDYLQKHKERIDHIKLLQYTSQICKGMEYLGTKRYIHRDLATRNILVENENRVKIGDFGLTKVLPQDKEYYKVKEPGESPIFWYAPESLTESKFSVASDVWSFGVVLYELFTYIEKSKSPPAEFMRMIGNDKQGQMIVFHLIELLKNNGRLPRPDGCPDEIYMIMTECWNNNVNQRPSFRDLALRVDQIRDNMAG
Sequence of Mitogen-activated protein kinase 8 (Homo sapiens) (P45983 whole entry): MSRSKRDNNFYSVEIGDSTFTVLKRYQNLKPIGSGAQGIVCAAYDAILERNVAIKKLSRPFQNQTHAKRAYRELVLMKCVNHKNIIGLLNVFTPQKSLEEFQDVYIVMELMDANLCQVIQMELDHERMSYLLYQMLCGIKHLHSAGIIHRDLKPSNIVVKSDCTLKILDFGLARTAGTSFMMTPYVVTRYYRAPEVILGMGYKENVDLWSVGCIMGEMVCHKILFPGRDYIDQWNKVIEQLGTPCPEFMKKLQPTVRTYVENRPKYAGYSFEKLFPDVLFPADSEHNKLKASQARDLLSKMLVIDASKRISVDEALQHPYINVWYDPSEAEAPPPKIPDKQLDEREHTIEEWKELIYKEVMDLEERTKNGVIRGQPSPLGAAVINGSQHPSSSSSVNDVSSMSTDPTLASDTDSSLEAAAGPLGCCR

`COc1ccc(S(=O)(=O)N(CCO)c2ccccc2CN(C)C/C=C/c2ccc(Cl)cc2)cc1`: the residual activity was determined as 114% in [1]; 100% in [2]; 90% in test [3]; 99% in [4]; 106% in [5]; 81% in [6]. Also, the residual activity in test [7] came to 75%; in test [8], 117%; in test [9], 90%; in [10], 99%; in [11], 94%; in test [12] it was 102%. Moreover, the residual activity in test [13] was 131%; in test [14], 116%; in test [15], 104%; in test [16] it was 95%; in test [17] it was 85%; in [18], 92%. Besides, the residual activity in test [19] amounted to 97%; in [20], 82%.
`O=C1Nc2ccccc2/C1=C1/Nc2ccccc2/C1=N\OCCC(O)CO` (stereo not given): the residual activity in test [1] worked out at 4%; in test [2], 10%; in test [3], 4%; in test [4], 31%; in test [5] it was 23%; in [6], 16%. The residual activity amounted to 0% in test [7]; 2% in [8]; 2% in test [9]; 24% in [10]; 2% in test [11]; 27% in test [12]. Besides, the residual activity amounted to 29% in test [13]; 13% in test [14]; 1% in [15]; 56% in [16]; 61% in test [17]; 43% in test [18]. The residual activity in [19] was 30%; in test [20], 5%.
With `CCC(=O)Nc1ccc2ncnc(Nc3cccc(Br)c3)c2c1`, the residual activity worked out at 79% in test [1]; 102% in [2]; 100% in test [3]; 89% in test [4]; 83% in test [5]; 96% in [6]. Besides, the residual activity in test [7] stood at 91%; in [8] it was 111%; in test [9] it was 79%; in [10], 106%; in [11] it was 102%; in test [12] it was 89%. Besides, the residual activity came to 107% in [13]; 99% in test [14]; 100% in test [15]; 94% in test [16]; 76% in test [17]; 105% in test [18]. For the same compound, the residual activity in [19] is 89%; in test [20] it was 72%.
On to `O=C1NC(=O)/C(=C/c2ccc3c(c2)OC(F)(F)O3)S1`, for which the residual activity in [1] came out at 103%; in test [2], 104%; in test [3] it was 98%; in test [4], 102%; in [5] it was 80%; in test [6], 111%. Also, the residual activity in [7] is 106%; in test [8], 139%; in test [9], 99%; in test [10], 103%; in test [11] it was 108%; in test [12], 101%. Further, the residual activity in test [13] is 97%; in [14], 94%; in [15], 63%; in test [16], 106%; in [17] it was 106%; in test [18], 106%. Besides, the residual activity was 102% in test [19] and 81% in [20].
Take `CC#CC(=O)Nc1cc2c(Nc3ccc(F)c(Cl)c3)ncnc2cn1`: the residual activity in test [1] came out at 85%; in test [2], 103%; in test [3], 98%; in test [4], 94%; in test [5], 73%; in test [6], 103%. Besides, the residual activity in [7] came to 98%; in [8] it was 127%; in test [9] it was 86%; in test [10] it was 100%; in test [11], 92%; in test [12], 96%. Further, the residual activity stood at 97% in test [13]; 51% in [14]; 59% in [15]; 96% in test [16]; 72% in [17]; 103% in [18]. Besides, the figures for the residual activity in [19] and in test [20] were 95% and 76%, respectively.
With `Cc1nc(-c2ccccc2)c(-c2ccncc2)o1`, the residual activity is 106% in [1]; 109% in test [2]; 93% in [3]; 110% in test [4]; 107% in [5]; 104% in test [6]. For the same compound, the residual activity in test [7] is 88%; in test [8], 118%; in [9] it was 123%; in test [10], 113%; in [11] it was 101%; in test [12] it was 113%. In addition, the residual activity in test [13] was 115%; in test [14], 97%; in test [15], 114%; in test [16], 107%; in test [17] it was 94%; in test [18], 88%. In addition, the residual activity was determined as 57% in [19] and 63% in test [20].
